# Assay results from PubChem BioAssay AID588342 (National Center for Advancing Translational Sciences (NCATS), 2011).
# Screen size: about 360,000 compounds; about 25,000 (6.9%) were called active. A call without a number means that no potency is given here. Another 9% or so got no clear call; they are omitted. Calls follow the shape of the dose curve; as a rule, active = well fitted inhibition curve with a large enough effect; inconclusive = small, poorly fitted or top-dose-only effect; inactive = flat fitted curve, though single readings scatter. Many of the other results were omitted from the sample, so actives are more common in it than they were.
# Biological target: Luciferin 4-monooxygenase (Photinus pyralis) (UniProt P08659)
# Assay: qHTS profiling assay for firefly luciferase inhibitor/activator using purifed enzyme and Km concentrations of substrates (counterscreen for miR-21 project); also: nearly all actives have a fitted effect of over 55% in size
# Conditions: purified FLuc, luminescence inhibition; series mostly up to 57.5 µM
# Summary of the method: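 Purified P. pyralis luciferase, 10 nM final, with Km-level 10 uM D-luciferin and 10 uM ATP in 50 mM Tris acetate pH 7.5, 10 mM Mg acetate, 0.01% Tween-20, 0.05% BSA; 6-point qHTS titration about 60 µM downward; luminescence read.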
# Potency is read from the fitted curve at half-maximal effect.
# Chain of Luciferin 4-monooxygenase (Photinus pyralis) (P08659 whole entry, looked up): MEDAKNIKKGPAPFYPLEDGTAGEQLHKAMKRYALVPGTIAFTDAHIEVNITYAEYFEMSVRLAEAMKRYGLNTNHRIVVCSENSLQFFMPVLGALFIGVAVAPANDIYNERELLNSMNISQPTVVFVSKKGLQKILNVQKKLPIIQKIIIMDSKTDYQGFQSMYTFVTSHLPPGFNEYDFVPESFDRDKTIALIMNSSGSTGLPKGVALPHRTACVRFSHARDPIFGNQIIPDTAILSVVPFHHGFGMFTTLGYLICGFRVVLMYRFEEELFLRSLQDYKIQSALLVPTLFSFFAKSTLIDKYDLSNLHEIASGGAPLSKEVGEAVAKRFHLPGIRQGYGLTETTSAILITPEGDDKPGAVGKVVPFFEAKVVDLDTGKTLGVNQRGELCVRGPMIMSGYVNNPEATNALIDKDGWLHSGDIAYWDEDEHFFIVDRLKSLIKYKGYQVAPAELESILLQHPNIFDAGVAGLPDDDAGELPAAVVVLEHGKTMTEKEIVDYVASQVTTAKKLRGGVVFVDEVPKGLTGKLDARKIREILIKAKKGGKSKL
row,Compound,Potency
1,O=C(NCCc1ccccc1)C(=O)NCC(c1ccco1)S(=O)(=O)c1ccccc1 (stereo unspecified),inactive
2,O=C(CN1C(=O)/C(=C\c2ccccc2F)SC1=S)Nc1nc2ccccc2s1,inactive
3,CCOC(=O)c1cccc(NC(=O)CCOc2ccccc2)c1,inactive
4,CN(C)c1ccnc(Nc2ccc(F)cc2)c1C#N,inactive
5,COc1c(Cl)cc(C(=O)N(Cc2ccccc2F)C2CCS(=O)(=O)C2)cc1Cl (stereo unspecified),inactive
6,NNC(=O)c1cccc(COCC(F)(F)C(F)F)c1,inactive
7,CC1=C(c2ccc(C)c(C)c2)S(=O)(=O)NC1=NCc1ccccc1Cl,inactive
8,COc1ccccc1OCC(=O)OCn1c(SC)nnc(C)c1=O,inactive
9,COc1ccc(/C=C2/C(=O)N(c3ccccc3)N=C2C)c(OC)c1,15.1 µM (active)
10,O=C(OCC(O)C(O)COC(=O)c1ccccc1)c1ccccc1 (stereo unspecified),inactive
11,O=C(N/N=C/c1c(Cl)[nH]c2ccccc12)c1sc2ccccc2c1Cl,19 µM (active)
12,N=C1C(c2nc3ccccc3s2)=C(O)CN1NC(=O)c1ccc([N+](=O)[O-])cc1,13.5 µM (active)
13,CCOc1ccccc1-c1cc(C(=O)N/N=C(\C)c2cccnc2)c2ccccc2n1,inactive
14,O=C(Nc1ccccc1Cl)c1ccc2nsnc2c1,19 µM (active)
15,CO[C@H]1[C@@H]2C=CO[C@@H](O[C@H]3O[C@@H](CO)[C@H](O)[C@@H](O)[C@@H]3O)[C@@H]2[C@@]2(CO)O[C@@H]12,inactive
16,COc1cc(OC)cc(C(=O)Nc2ccc3nc(Nc4cccc(C(F)(F)F)c4)cc(C)c3c2)c1,inactive
17,CCCCN(C(=O)c1nn(C)c(=O)c2ccccc12)c1c(N)n(CCC)c(=O)[nH]c1=O,inactive
18,COc1ccc(S(=O)(=O)N2CCN(CC(=O)N3c4ccccc4CC3C)CC2)cc1OC (stereo unspecified),inactive
19,CC(C)c1ccc(C(=O)NCCCc2ccccc2)cc1,10.7 µM (active)
20,Cc1cccc(NC(=O)/C(=C\c2ccco2)NC(=O)c2ccccc2)c1,inactive
21,CCc1ccccc1OCC(=O)Nc1ccc(C)c(S(=O)(=O)N2CCCCCC2)c1,inactive
22,COc1ccc(NC(=O)CN(C)C(=O)Cc2coc3cc(C)c(C)cc23)cc1,inactive

row,Compound,Potency
1,CCOc1ccc(C2NC(=S)NC3=C2CCc2ccccc23)cc1 (stereo unspecified),21.3 µM (active)
2,CCCCn1c(N)c(N(CC)C(=O)c2ccc(N(C)S(=O)(=O)c3ccc(C)cc3)cc2)c(=O)[nH]c1=O,inactive
3,O=C(c1ccco1)N1CCN(C(=O)c2cc(-c3ccccc3F)no2)CC1,13.5 µM (active)
4,Cc1ccc(C)c(S(=O)(=O)c2nnn3c2nc(N2CCOCC2)c2sccc23)c1,inactive
5,CCn1c(CNC(=O)c2ccccc2)nnc1SCC(=O)N1CCN(c2ccccc2)CC1,inactive
6,CC(=O)NC12CC3CC(C1)CC(C(=O)N1CCN(S(=O)(=O)c4cccs4)CC1)(C3)C2,inactive
7,COc1cccc(C(=O)Nc2nc3ccc(S(C)(=O)=O)cc3s2)c1,6.01 µM (active)
8,Cc1cccc(C(=O)NCC(=O)OCC(=O)N(C)CC(=O)Nc2ccccc2Cl)c1,inactive
9,CC(C)(C)N1CC(c2nc3ccccc3n2Cc2ccc(F)cc2)CC1=O (stereo unspecified),inactive
10,CC(=O)Nc1cccc(NC(=O)CSc2nccn2Cc2ccc3c(c2)OCO3)c1,inactive
11,CCOC(=O)N1CCN(C(=O)C(=O)Nc2sc3c(c2C#N)CC(C)(C)OC3)CC1,16.9 µM (active)
12,O=C(C1CCN(c2nnc(-n3cccc3)s2)CC1)N1CCc2ccccc2C1,inactive
13,O=C(NC(=S)Nc1cccc(-c2ccc(CO)o2)c1)c1cccs1,19 µM (active)
14,COc1ccccc1OCCNC(=O)C(CCSC)NC(=O)COc1ccccc1 (stereo unspecified),inactive
15,Cc1cccc(NC(=O)c2cc3c(C)nn(-c4ccccc4)c3s2)c1,inactive
16,CN(CC(=O)NCCc1ccc(F)cc1)CC(=O)Nc1ccc(F)c(F)c1F,inactive
17,CN(CC(=O)Nc1ccc(Cl)cc1)CC(=O)Nc1cccc2ccccc12,inactive
18,CC1=C(C(=O)OCc2ccc(C)cc2)C(c2ccccc2Cl)CC(=O)N1 (stereo unspecified),inactive
19,COc1cc2c(cc1OC)/C(=C/C(=O)c1ccc(NC(C)=O)cc1)NCC2,16.9 µM (active)
20,CCCCn1c(CNC(=O)C23CC4CC(CC(C4)C2)C3)nnc1SCC(=O)Nc1ccc(C)cc1,inactive
21,Cc1ccccc1NC(=O)c1c(NC(=O)c2ccccc2F)sc2c1CCC(C)C2 (stereo unspecified),inactive
22,O=C(/C=C/c1ccco1)NC(=S)N1CCCCC1,inactive

row,Compound,Potency
1,C/C(=N\NC(=O)c1cccc([N+](=O)[O-])c1)c1cccnc1,inactive
2,Cc1ccc(C(=O)CSc2nc(-c3ccccc3)nc3c2CCCC3)c(C)c1,inactive
3,Cc1cc(=O)oc(C)c1C(=O)Nc1cnc2ccccc2c1,inactive
4,C(=N/Nc1cc(N2CCOCC2)nc(N2CCOCC2)n1)/c1ccccc1,inactive
5,NS(=O)(=O)c1ccc(CCNS(=O)(=O)c2cccc3cccnc23)cc1,inactive
6,CC(=O)NS(=O)(=O)c1ccc(NC(=O)C2C3C=CC(C3)C2C(=O)O)cc1 (stereo unspecified),inactive
7,COC(=O)C1(C)NC(c2ccc(F)cc2)C2C(=O)N(c3ccccc3)C(=O)C21 (stereo unspecified),inactive
8,COc1ccc(N2CCN(CCNC(=O)c3nnc(Cc4c(F)cccc4Cl)o3)CC2)cc1,inactive
9,COc1ccc(Cn2c(=O)n(-c3ccccc3C)c(=O)c3c4c(sc32)CN(C(C)=O)CC4)cc1,inactive
10,COc1cc(OC)cc(C(=O)NCCSCc2ccc(Cl)cc2)c1,inactive
11,COc1ccc(Nc2ncc(F)c(N3CCOCC3)n2)cc1,2.39 µM (active)
12,COc1ccc(CNC(=O)/C(C#N)=C/c2cccc(OC)c2OC)cc1,inactive
13,Cc1noc(C)c1CCC(=O)O,inactive
14,Cc1ccc(CNC(=O)c2cccc3c2C(=O)c2ccc(N4CCC(C)CC4)cc2S3(=O)=O)cc1,inactive
15,O=C(Nc1ccc(S(=O)(=O)N2CCCCC2)cc1)C1CCN(C(=O)c2ccc(F)cc2)CC1,inactive
16,Nc1ccc(S(=O)(=O)Nc2nccc(/C=C/c3ccc(Br)s3)n2)cc1,inactive
17,Cn1nnnc1SCCNCc1ccc(Cl)c(Cl)c1,inactive
18,Cc1ccc2cc(/C=N/NC(=O)[C@@H]3CCCN3)c(Cl)nc2c1,inactive
19,Cc1ccc2nc(CN3CCN(S(=O)(=O)c4ccc(C)c(C)c4)CC3)oc2c1,inactive
20,O=c1c2ccccc2ncn1CCCCOc1ccccc1F,inactive
21,COc1cccc(CN(C)C(=O)CC23CC4CC(CC(C4)C2)C3)c1OC,inactive
22,O=C(Nn1cnc2ccccc2c1=O)c1ccc([N+](=O)[O-])cc1Cl,inactive

row,Compound,Potency
1,CCCOc1ccc(C(=O)NCCc2ccccc2)cc1,1.07 µM (active)
2,COc1ccccc1NC(=O)CN1C(=O)c2ccccc2Sc2ccc(C(=O)N3CCCC3)cc21,inactive
3,C/C(=N/OC(=O)c1ccc(Br)cc1)c1ccc(C)cc1,6.75 µM (active)
4,CCOc1ccc(NC(=O)CCC(=O)N/N=C/c2ccc([N+](=O)[O-])s2)cc1,inactive
5,COc1cc(OC)cc(-c2c(-c3ccc(F)cc3)c3cc(-c4ccc5cc[nH]c5c4)ccc3n2C)c1,inactive
6,Cc1ccc(C(=O)Nc2nnc(C3=COCCO3)o2)cc1C,inactive
7,COc1cccc(NC(=O)N2CCCC2C(=O)NC2CCCCC2)c1 (stereo unspecified),inactive
8,CCOc1ccccc1NC(=O)Cn1c(=O)n(Cc2ccccc2)c(=O)c2c(C)c(C(=O)N(C)C)sc21,inactive
9,CCOC(=O)c1[nH]c(C)c(CCC(=O)N2CCN(c3ccccc3)CC2)c1C,inactive
10,O=C(NCCCc1ccccc1)c1ccc2c(c1)sc1nc(-c3ccc(F)cc3)cn12,inactive
11,Cc1n[nH]c(=O)nc1N/N=C/c1cccs1,inactive
12,COc1cccc(CNC(=O)COc2cc(O)c3c(c2)OC(C)(C)CC3=O)c1,inactive
13,O=S(=O)(Nc1ccc(-n2cnnn2)cc1)c1ccc(Cl)cc1,inactive
14,Cc1ccc(OCCOc2cccc(/C=N/NC(N)=O)c2)cc1,inactive
15,Cc1cccc(-n2ccnc2SCC(=O)Nc2cccc3ccccc23)c1C,inactive
16,O=C(c1ccco1)N1CCN(C(=O)c2ccc(COc3ccc(F)cc3)o2)CC1,inactive
17,COc1ccc(C2=NN(c3nc4ccccc4s3)C(=O)C2)cc1,9.53 µM (active)
18,O=C(NCc1cccs1)C1CCN(S(=O)(=O)c2ccc3c(c2)OCCO3)CC1,inactive
19,O=C(N/N=C/c1cccnc1)c1cc2ccccc2cc1O,5.36 µM (active)
20,C/C(CC(=O)Nc1cccc(F)c1)=N\NC(=O)C(=O)NC1CCCCC1,inactive
21,COC1=C/C(=C/c2c(N)n3nc(CC(=O)N4CCOCC4)sc3nc2=O)C=CC1=O,inactive
22,CCc1ccc(CNC(=O)C2CCN(c3nn4cc(-c5ccc(F)cc5)nc4s3)CC2)cc1,inactive

row,Compound,Potency
1,O=C(Nc1ccc(Br)c2cccnc12)c1ccc(Cn2cc([N+](=O)[O-])cn2)o1,inactive
2,CCOc1ccc(Nc2nc(Cl)nc(N3CCN(c4ccc(OC)cc4)CC3)n2)cc1,inactive
3,Cc1ccc(S(=O)(=O)NCCC(=O)NCc2ccc(Cl)cc2)cc1C,inactive
4,Cc1cccc(NC(=O)NC(=S)NC(=O)c2ccccc2)c1,19 µM (active)
5,Cc1cccc2c(=O)cc(CSc3ccccc3NC(=O)C(C)C)[nH]c12,inactive
6,c1ccc2[nH]c(-c3nc4ccccc4[nH]3)nc2c1,2.13 µM (active)
7,O=C(Nc1ccncc1)c1ccc(Cl)c([N+](=O)[O-])c1,inactive
8,Brc1ccccc1C1Nc2cccc3cccc(c23)N1,inactive
9,Cc1ccn2c(=O)c(C(=O)NCCC3=CCCCC3)c(O)nc2c1,inactive
10,CCc1ccc(Nc2nn3c(=O)c4cc5c(cc4nc3s2)OCO5)cc1,inactive
11,C/C(=C\C(=O)c1ccccc1)Nc1cccc(O)c1,3.38 µM (active)
12,CC(C)(C)c1nc2ccccc2c(=O)n1N1C(=O)c2ccccc2C1=O,inactive
13,COC(=O)c1c(C)[nH]c(C(=O)NCCc2ccc(S(N)(=O)=O)cc2)c1C,inactive
14,CCOC(=O)c1nc(-c2ccc3c(c2)OCO3)[nH]c1C,15.1 µM (active)
15,CC(=O)c1ccc(OCCCC(=O)Nc2ccc(C)c(S(=O)(=O)N3CCOCC3)c2)cc1,inactive
16,Cc1ccc2c(c1)-c1c(cnn1CC(=O)Nc1ccccc1C#N)CO2,inactive
17,Cc1cc(/C=C(/C#N)C(=O)Nc2ccc(Cl)cc2)c(C)n1-c1cccnc1,inactive
18,O=C(c1ccccc1)c1ccc(C(=O)N2CCN(c3ccccc3)CC2)cc1,inactive
